From PubChem
TRPV1 potentiator: enhances activation of the human vanilloid receptor TRPV1. TRPV1-expressing cells, Fluo-8 calcium influx, capsaicin EC20 potentiation. AID 540277. potentiation, % at 8.33 µM. 0.02% of 320,000 active; in the data active = potentiation above about 80%; inconclusive = between about 30% and that limit
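TRPV1-expressing cells were cultured overnight at 35.5C and loaded with Fluo-8 calcium dye for 40 to 90 min at room temperature. After a 10 s baseline, compound was added and calcium influx was read kinetically for 3 min (ex 480/em 520 nm).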
D1 PAM: enhances dopamine response at the human D1 receptor. HEK293 TREx D1 cells, calcium flux, dopamine EC20 potentiation. AID 504651. P21728. potentiation, % at 10 µM. 0.036% of 360,000 active; in the data active = potentiation above about 30%
Target sequence (P21728 whole entry, looked up): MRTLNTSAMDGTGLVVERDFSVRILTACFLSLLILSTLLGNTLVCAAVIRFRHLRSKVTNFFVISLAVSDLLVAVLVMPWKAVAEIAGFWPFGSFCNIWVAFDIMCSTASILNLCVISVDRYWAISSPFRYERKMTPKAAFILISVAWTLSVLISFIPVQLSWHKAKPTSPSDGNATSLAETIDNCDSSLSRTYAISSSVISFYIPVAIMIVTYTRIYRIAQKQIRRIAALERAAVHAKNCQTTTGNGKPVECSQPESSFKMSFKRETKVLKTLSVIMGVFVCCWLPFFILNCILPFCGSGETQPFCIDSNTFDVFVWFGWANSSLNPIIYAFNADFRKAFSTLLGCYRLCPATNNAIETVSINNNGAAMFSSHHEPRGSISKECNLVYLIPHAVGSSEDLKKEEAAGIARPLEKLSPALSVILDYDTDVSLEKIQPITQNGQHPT
TRPV1 ag: human TRPV1 agonism. Q8NER1. TRPV1-expressing cells, Fluo-8 calcium influx, agonist mode. activation, % at 8.33 µM. 0.19% of 320,000 active. AID 540275; in the data active = activation above about 80%; inconclusive = between about 30% and that limit
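TRPV1-expressing cells were cultured overnight at 35.5C and loaded with Fluo-8 calcium dye for 40 to 90 min at room temperature. After a 10 s baseline, compound was added and calcium influx was read kinetically for 3 min (ex 480/em 520 nm).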
D1 antagonist: antagonists of human D1 dopamine receptor; HEK293 TREx D1 cells, calcium flux, dopamine EC80; stronger effect = lower value; P21728; activity change, negative = inhibition, % at 10 µM; AID 504652; 3.2% of 360,000 active; in the data active = activity change below about -30%
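Allosteric or orthosteric antagonism assessed as attenuation of the calcium response to EC80 dopamine, added 180 s after compound, in induced HEK293 Trex D1 cells loaded with no-wash calcium dye.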
D1 agonist: activates the human D1 dopamine receptor; HEK293 T-REx D1 cells, calcium flux, agonist mode; P21728; AID 504660; activation, % at 2 µM; 1% of 360,000 active; in the data active = activation above about 30%
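Tetracycline-induced HEK293 TREx D1 cells, force-coupled to calcium signalling, were dye-loaded with a no-wash calcium kit. Compound was pin-added after a 10 s baseline. Fluorescence was read kinetically at 1 cycle/s for 180 s, with calcium rises flagged as agonism.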
Numbers stand for hits; – = inactive; ? = inconclusive; · = not tested or not shown. A selection: hits, their analogues and other compounds. The true share with any hit is near 4.2%.

SMILES	TRPV1 potentiator	D1 PAM	TRPV1 ag	D1 antagonist	D1 agonist
Cc1ccc2nc(N/C(=N/S(=O)(=O)c3ccc(F)cc3)c3ccccc3)sc2c1	–	–	–	-44.1	–
COc1ccc(CNCCC(c2ccc(C)cc2)c2ccco2)cc1 (stereo not given)	·	–	·	–	92
COC(=O)c1ccc(OCC2c3cc(OC)c(OC)cc3CCN2C(=O)c2ccc(F)cc2)cc1 (stereo not given)	·	–	·	-39	–
COc1ccc(Nc2c(C)cccc2C)cc1	–	–	–	-38	–
CN(CC(=O)Nc1cccc(Cl)c1)S(=O)(=O)c1ccc2[nH]c3c(c2c1)CCCC3	·	–	·	-34.7	–
N#Cc1c(NC(=O)c2ccccc2Cl)n(Cc2ccccc2)c2nc3ccccc3nc12	–	–	–	–	–
O=C(Nc1ccc(Br)cc1)c1cccc(S(=O)(=O)Nc2ccccn2)c1	–	–	–	-62	–
Cc1ccc(-c2nc(S(=O)(=O)c3ccc(C)cc3)c(SCC(=O)NC3CCCCC3)o2)cc1	·	–	·	–	–
CN1CC(=O)Nc2cc(C(=O)O)ccc21	·	–	·	-31	–
Cc1ccc2[nH]c(=O)c(CN(CCc3ccccc3)Cc3nnnn3CC3CCCO3)cc2c1 (stereo not given)	–	–	–	–	–
CC(C)(C)C(=O)Nc1ccc(Sc2ccc([N+](=O)[O-])cc2)cc1	–	–	–	-34	–
CCOC(=O)C1=C(CN2CCCCC2)NC(=O)NC1c1ccc(C)cc1 (stereo not given)	·	–	·	–	–
CCc1ccc(NC(=O)C2CCCN2S(=O)(=O)c2ccc3c(c2)CCCC(=O)N3)cc1 (stereo not given)	·	–	·	–	–
Cc1ccc(-n2nc(C)c3c(C(F)(F)F)cc(-c4cccnc4)nc32)cc1C	·	–	·	-49.9	–
COc1ccccc1CNC(=O)CCS(=O)(=O)Cc1ccc(C)cc1	–	–	–	–	–
COc1ccc(N2CCN(C(=O)CCC(=O)N3CCOc4ccc(Cl)cc43)CC2)cc1	–	–	–	–	–
O=C(OCC(=O)N1CCCc2ccccc21)c1ccc(Cl)nc1	–	–	–	–	–
CCCOC(=O)c1ccc(Cn2nnc3sc4c(c3c2=O)CCC(C)C4)cc1 (stereo not given)	·	–	·	–	–
Cc1cc(C(=O)NC2CCCc3c2cnn3-c2cccc(C)c2C)no1 (stereo not given)	–	–	–	-38	–
COc1ccc(/C=C2/SC(=S)N(Cc3ccccc3)C2=O)cc1O	–	–	–	–	–
CCC(O)C1CCN(Cc2cn(Cc3ccccc3)nc2-c2cc3ccccc3o2)CC1 (stereo not given)	–	–	–	–	64
CCCOc1ccccc1C1CC(=O)NC2=C1C(=O)CCC2 (stereo not given)	–	–	–	–	–
Cc1ccc(Nc2cc(C)c3c(O)cccc3n2)cc1C	–	–	–	-49	35
O=C(Cn1c(=O)oc2cc(Cl)ccc21)Nc1cccc(C(F)(F)F)c1	·	–	·	-47	–
CCCCSCCCNC(=O)C1CCC(CNS(=O)(=O)c2c(C)cc(C)cc2C)CC1 (stereo not given)	·	–	·	–	–
SMILES	TRPV1 potentiator	D1 PAM	TRPV1 ag	D1 antagonist	D1 agonist
Cc1ccc2c(c1)N(C(=O)CCC(=O)N1CCN(c3ccccc3)CC1)CCO2	?	–	–	-50	–
CCCc1ccc(OC(C)C(=O)Nc2sc3c(c2C(=O)OC)CCCCC3)cc1 (stereo not given)	·	–	·	–	–
CCN(c1cccc(C)c1)S(=O)(=O)c1ccc(N2CCCCS2(=O)=O)cc1	·	–	·	–	–
CCOCCn1c(SCc2ccc(C)cc2)nc2c1c(=O)[nH]c(=O)n2C	·	–	·	-38	–
CCc1nnc(NS(=O)(=O)c2ccc(NCc3cc(Cl)ccc3O)cc2)s1	–	–	–	–	–
CCN(c1ccccc1)S(=O)(=O)c1ccc(NC(=O)c2cc(=O)c3cc(C)ccc3o2)cc1	·	–	·	–	–
N#C/C(=C(/O)COc1ccc(Cl)cc1)c1nc2ccccc2s1	–	–	–	–	–
O=C(NCCc1ccccc1)C(=O)NCC1(c2ccccc2)CCCC1	–	–	–	-30.5	–
CCOCCn1ccc2c(OCC(=O)Nc3cccc([N+](=O)[O-])c3)cccc2c1=O	·	–	·	·	–
CC(=O)c1cc(F)c(N2CCN(C(=O)COc3ccc(F)cc3)CC2)cc1C	–	–	?	-33	–
Cc1cccc(C)c1OCC(=O)NC1CC1	–	–	?	-46.7	–
C/C(=N\NC(=O)c1cc(-c2ccc(Br)s2)[nH]n1)c1ccncc1	–	–	–	–	–
